PERK inhibitor – block of dimerizer-induced PERK translation repression, primary screen, PERK inhibitor project, CHO PERK-DD cells, SEAP luminescence, HTS. inhibition, % at 5.6 µM. CHO PERK-DD fusion, SEAP luminescence translation reporter. 220,000 compounds, 0.17% hits;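 active = inhibition above the mean inhibition of all tested compounds plus 3 SD, set separately per screening campaign, cut at about 2.9% in these data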;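 also: PERK kinase domain activated by AP20187 dimerizer at 100 nM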
eIF4H FP inh – human eIF4H binding inhibitors, primary screen, translation initiation inhibitor project, biochemical, uHTS, fluorescence polarization | inhibition, % at 35 µM | eIF4H fluorescence polarization binding assay | AID 2012, 2009 | 290,000 compounds, 0.94% hits;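 also: calls also rest on retests at 20 µM and on dose response follow-up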
MLLE-PAM2 inh – inhibitors of PABP1 MLLE–PAM2 peptide binding, primary screen, biochemical, fluorescence polarization, FITC-PAM2, GST-MLLE; Polyadenylate-binding protein 1 (Homo sapiens), P11940; inhibition, % at 20 µM; 360,000 compounds, 0.36% hits; in the data active = inhibition above about 35%, passing the limit was not always enough
PABP FP inh – PABP poly(A) RNA binding inhibitors, primary screen, biochemical, fluorescence polarization, uHTS | Polyadenylate-binding protein 1 (Homo sapiens), P11940 | inhibition, % at 35 µM | 290,000 compounds, 1% hits | AID 2014, 2009;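 also: calls also rest on retests at 20 µM and on dose response follow-up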
GRK2 aptamer HTS – compounds blocking aptamer binding on GRK2 – biochemical, human GRK2, bead flow cytometry, HTS, primary screen. Beta-adrenergic receptor kinase 1 (Homo sapiens), P25098. FAM-aptamer displacement from GRK2. inhibition of aptamer binding, % at 10 µM. 330,000 compounds, 0.59% hits. AID 488847, 2010;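 active = inhibition of aptamer binding above 40%, roughly 3 SD of noise, on plates passing a quality check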;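 also: median bead fluorescence of bound FAM aptamer so fluorescent compounds give negative values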
Target sequence (P25098 whole entry, looked up): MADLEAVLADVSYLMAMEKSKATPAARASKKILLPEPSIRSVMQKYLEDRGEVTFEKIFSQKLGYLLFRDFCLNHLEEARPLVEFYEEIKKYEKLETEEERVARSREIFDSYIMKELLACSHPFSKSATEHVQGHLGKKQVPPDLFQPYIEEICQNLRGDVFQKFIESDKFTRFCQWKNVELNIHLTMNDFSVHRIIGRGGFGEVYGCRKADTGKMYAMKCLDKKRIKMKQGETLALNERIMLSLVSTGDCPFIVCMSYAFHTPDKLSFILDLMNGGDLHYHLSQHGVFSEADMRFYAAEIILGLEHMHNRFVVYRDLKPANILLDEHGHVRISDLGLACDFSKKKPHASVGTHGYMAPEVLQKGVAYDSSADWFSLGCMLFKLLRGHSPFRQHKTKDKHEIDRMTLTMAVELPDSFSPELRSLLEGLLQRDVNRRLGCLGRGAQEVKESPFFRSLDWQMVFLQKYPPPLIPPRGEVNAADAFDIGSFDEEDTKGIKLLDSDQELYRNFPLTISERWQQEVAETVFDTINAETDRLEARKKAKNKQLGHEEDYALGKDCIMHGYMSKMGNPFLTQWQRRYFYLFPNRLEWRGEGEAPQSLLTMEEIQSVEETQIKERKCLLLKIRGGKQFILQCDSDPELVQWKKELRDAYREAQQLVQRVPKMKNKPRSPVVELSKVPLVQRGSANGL
Large screens that a line does not name were inactive. Only some compounds are listed: those with a hit (about 1.9% of all), similar ones and a draw of the others. Unless noted, no rule for the calls is given here.

O=c1c2c(nc3cc(-c4ccc(Cl)cc4)[nH]n13)CCS2	eIF4H FP inh inconclusive, PABP FP inh 0.7
NC(=O)Nc1ccc(C(=O)OCC(=O)Nc2cccc(S(=O)(=O)NC3=NCCC3)c2)cc1	none (no result: PERK inhibitor, eIF4H FP inh, PABP FP inh)
O=C(/C=C/c1c[nH]c2ccccc12)c1cccc2ccccc12	none
O=C(COC(=O)/C=C/c1cccc(F)c1)Nc1ccc(Cl)cn1	none
CC1Cc2ccccc2N1C(=O)CCS(=O)(=O)c1ccc2c(c1)NC(=O)CS2 (stereo not given)	PABP FP inh 13 (no result: PERK inhibitor)
O=C(N/N=C/c1ccc(F)cc1)c1cc(-c2ccco2)nc2ccccc12	eIF4H FP inh 90, PABP FP inh 51
COc1nnc(-c2ccc(C)c(S(=O)(=O)NC(C)C)c2)c2ccccc12	none (no result: PERK inhibitor)
O=C(COc1ccc(-c2ccccc2)cc1)N1CCN(C(=O)c2cccs2)CC1	none
Oc1ccc(-c2nccs2)cc1	none (no result: PERK inhibitor, eIF4H FP inh, PABP FP inh, GRK2 aptamer HTS)
O=C1NC(c2ccccc2)(C(F)(F)F)SC2=CCCCCN12 (stereo not given)	MLLE-PAM2 inh 42.3
CN(C)CCNC(=O)c1ccc(-c2cnn(C)c2)c2ccoc12	none (no result: PERK inhibitor, eIF4H FP inh, PABP FP inh, GRK2 aptamer HTS)
CCC(CC)C(=O)N1N=C(c2ccc(NS(C)(=O)=O)cc2)CC1c1ccc(C)cc1 (stereo not given)	none
CCN1C(=O)/C(=C2\SC(=S)N(c3c(C)n(C)n(-c4ccccc4)c3=O)C2=O)c2ccccc21	MLLE-PAM2 inh 44
CC(C)CCNC(=O)c1onc(CSc2nc3ccccc3[nH]2)c1C(=O)NCCC(C)C	none (no result: PERK inhibitor)
Cc1ccccc1Cn1cccc1/C=C1/C(=N)N2C=CSC2=NC1=O	eIF4H FP inh 66.3, PABP FP inh 100.5
CCc1nnc(NC(=O)CSc2nc3[nH]c(=O)cc(O)c3s2)s1	none (no result: PERK inhibitor, eIF4H FP inh, PABP FP inh)
Nc1c(/C=C2/C=CC(=O)C(O)=C2)c(=O)nc2sc(CC(=O)N3CCCCC3)nn12	eIF4H FP inh 68.9, PABP FP inh 54.4, GRK2 aptamer HTS 41.0 (no result: PERK inhibitor)
O=c1/c(=C/c2ccco2)sc2nc(-c3ccccc3Br)nn12	eIF4H FP inh 44.9, PABP FP inh 53.8
Nc1nc(-c2ccc(-n3nncc3-c3ccco3)cc2)cs1	none (no result: MLLE-PAM2 inh)
COc1ccc(/C=N/NC(=O)Cn2c(Cc3ccc(OC)c(OC)c3)nc3ccccc32)cc1	eIF4H FP inh active, PABP FP inh 76.4
N[C@@H](C(=O)N[C@@H]1C(=O)N2C(C(=O)O)=C(Cl)CS[C@H]12)c1ccccc1	none
CCN1C(=O)/C(=C2\SC(=S)N(NC(=O)c3ccccc3O)C2=O)c2ccccc21	MLLE-PAM2 inh 39
CON/C=N/C(=S)Nc1ncc(C(F)(F)F)cc1Cl	MLLE-PAM2 inh 42
COc1cc(OC)c2ccc(=O)oc2c1C(CC(=O)N1CCCC1)c1ccc2c(c1)OCO2 (stereo not given)	eIF4H FP inh 82, PABP FP inh 51 (no result: PERK inhibitor)
Cc1ccc(C2(C(F)(F)F)NC(=O)N3CCCN=C3S2)cc1 (stereo not given)	none
Cc1cccc(C)c1NC(=O)Nc1nnc([C@@H]2C[C@H](O)[C@@H](CO)O2)s1	none (no result: PERK inhibitor, eIF4H FP inh, PABP FP inh, GRK2 aptamer HTS)
CCOC(=O)CSc1c(-c2ccccc2)c2cc(Cl)ccc2[nH]c1=O	eIF4H FP inh active
Cc1ccc(C(=O)NNC(=O)c2n[nH]c(=O)c3ccccc23)cc1C	none (no result: PERK inhibitor, eIF4H FP inh, PABP FP inh)
Oc1ccc2ccccc2c1/C=N/n1cnnc1	none
Cc1cc(NS(=O)(=O)c2ccc(NC(=S)NC(=O)c3ccc(F)cc3)cc2)no1	MLLE-PAM2 inh 40
O=C(O)c1cnn(-c2ccccc2)c1-c1ccncc1	eIF4H FP inh 57 (no result: PERK inhibitor)
CN(C)CCNCCCNc1c2ccccc2nc2cccc([N+](=O)[O-])c12	MLLE-PAM2 inh 52 (no result: PERK inhibitor, eIF4H FP inh, PABP FP inh, GRK2 aptamer HTS)
CC(C)(C)c1ccc(-c2cn(-c3ccc(Br)cc3)c3[n+]2CCCS3)cc1	none (no result: GRK2 aptamer HTS)
CC(OC(=O)CN1C(=O)NC2(CCCC2)C1=O)C(=O)Nc1cccc(Cl)c1 (stereo not given)	none (no result: PERK inhibitor)
CCOC(=O)NC1(C(F)(F)F)NC(=O)N(c2ccc(F)cc2)C1=O (stereo not given)	none
COc1ccc(C2CC(=O)C(C(c3ccc(O)cc3)C3C(=O)CC(c4ccc(OC)cc4)CC3=O)C(=O)C2)cc1 (stereo not given)	GRK2 aptamer HTS 52 (no result: MLLE-PAM2 inh)
COc1ccccc1CN1CC(C(=O)NCCC2=CCCCC2)CCC1=O (stereo not given)	none (no result: PERK inhibitor, eIF4H FP inh, PABP FP inh)
O=C(NNC(=O)c1ccccc1-n1cccc1)c1ccccc1	none
CC(=O)N1CCc2c(sc(NC(=O)c3cccc(N4C(=O)CCC4=O)c3)c2C(N)=O)C1	PABP FP inh 1.5 (no result: PERK inhibitor)
COc1ccc(CNc2nc(S(=O)(=O)c3ccccc3)c(Cl)s2)cc1OC	eIF4H FP inh 54, PABP FP inh 24
CSc1nc(SCCO)c2sc3nc(-c4ccco4)c4c(c3c2n1)CC(C)(C)OC4	PABP FP inh 59 (no result: GRK2 aptamer HTS)
Cc1cccc(C)c1NC(=O)C1CCCN1C(=O)Nc1cccc(F)c1 (stereo not given)	none (no result: PERK inhibitor)
CC1(OC(=O)C2CCCC2)C(=O)C=C2C=C(c3ccsc3)N(CC3CC3)C=C2C1=O (stereo not given)	none (no result: PERK inhibitor)
CCSc1nc2nccnc2c(=O)[nH]1	none (no result: PERK inhibitor, eIF4H FP inh, PABP FP inh, GRK2 aptamer HTS)
CCOC(=O)CSc1nc2c(c(=O)[nH]c(=O)n2C)n1C/C=C(/C)Cl	MLLE-PAM2 inh 37.1
COc1ccc(OC)c(S(=O)(=O)N/N=C\c2cn(CC(N)=O)c3ccccc23)c1	none (no result: PERK inhibitor)
Cc1cc(O)cc(O)c1/C=N/NC(=O)c1ccc2c(c1)OCCO2	MLLE-PAM2 inh 49.1 (no result: PERK inhibitor, eIF4H FP inh, PABP FP inh, GRK2 aptamer HTS)
O=C(OCc1cc(=O)n2c(n1)sc1ccccc12)c1ccc(O)cc1	eIF4H FP inh 79
CCc1ccc2[nH]c(=O)c(CN(Cc3ccccc3)Cc3nnnn3Cc3ccco3)cc2c1	none
COc1cc(NS(=O)(=O)c2ccc(NC(=S)NC(=O)/C=C/c3ccc(F)cc3)cc2)ncn1	MLLE-PAM2 inh 41
Cc1sc2nc(COC(=O)c3ccc(Cl)c(N)c3)[nH]c(=O)c2c1C	eIF4H FP inh 74, PABP FP inh 63
Cc1ccc(N2CC(C(=O)N3CCN(c4ccccn4)CC3)CC2=O)cc1 (stereo not given)	none (no result: PERK inhibitor, eIF4H FP inh, PABP FP inh, GRK2 aptamer HTS)
N#C/C(=C\c1cn(CC(=O)N2CCCCC2)c2ccccc12)C(=O)NCc1ccc2c(c1)OCO2	eIF4H FP inh 62, PABP FP inh 83
O=C(OCC(=O)C12CC3CC(CC(C3)C1)C2)c1ccc(O)cc1	none (no result: PERK inhibitor, eIF4H FP inh, PABP FP inh)
CN1CCc2cc3c(c4c2[C@H]1[C@H](O)c1ccccc1-4)OCO3	MLLE-PAM2 inh 68 (no result: GRK2 aptamer HTS)
CCCn1c(SCC(=O)c2cc(C)n(-c3cc(C)on3)c2C)n[nH]c1=O	none (no result: PERK inhibitor, eIF4H FP inh, PABP FP inh, GRK2 aptamer HTS)
O=C(O)CCn1cc(C2CC(c3ccccc3)=NN2c2ccccc2)c(-c2ccccc2)n1 (stereo not given)	none
Cc1[nH]n(C(N)=S)c(=O)c1N=Nc1ccc(S(=O)(=O)N2CCCC2)cc1	MLLE-PAM2 inh 42
O=C(c1ccc(S(=O)(=O)N2CCCCC2)cc1)N1CCN(c2ccccc2F)CC1	none

From PubChem
